Measured values taken from ChEMBL document CHEMBL4296182, “CO-ADD screening of NIH NCI Diversity Set V”.
For part of these data: Entries with a potency or affinity are not part of this list.

Experiments:
Staphylococcus aureus = assay: Antibacterial activity against Staphylococcus aureus MRSA ATCC 43300 (CO-ADD:GP_020); MIC in CAMBH media using NBS plates, by Resazurin F(560/590); format: functional; conditions: Concentration 20 uM, ASSAY_TEST Inhibition of Bacterial Growth, detection method Resazurin, Fluorescence (ex560/em590), MEDIA CAMHB, plate type 384well, CORNING #3640, time 18 hr
Acinetobacter baumannii = assay: Antibacterial activity against Acinetobacter baumannii ATCC 19606 (CO-ADD:GN_034); MIC in CAMBH media using NBS plates, by Resazurin F(560/590); format: functional; conditions: Concentration 20 uM, ASSAY_TEST Inhibition of Bacterial Growth, detection method Resazurin, Fluorescence (ex560/em590), MEDIA CAMHB, plate type 384well, CORNING #3640, time 18 hr
Escherichia coli = assay: Antibacterial activity against Escherichia coli ATCC 25922 (CO-ADD:GN_001); MIC in CAMBH media using NBS plates, by Resazurin F(560/590); format: functional; conditions: Concentration 20 uM, ASSAY_TEST Inhibition of Bacterial Growth, detection method Resazurin, Fluorescence (ex560/em590), MEDIA CAMHB, plate type 384well, CORNING #3640, time 18 hr
Klebsiella pneumoniae = conditions: Concentration 20 uM; ASSAY_TEST Inhibition of Bacterial Growth; detection method Absorption (OD600); MEDIA CAMHB; plate type 384well; NBS; CORNING #3640; time 18 hr
Candida albicans = conditions: 20 µM
Cryptococcus neoformans = conditions: Concentration 20 uM; ASSAY_TEST Inhibition of Fungal Growth; detection method Resazurin; Absorption (OD600-OD570); plate type 384well; NBS; CORNING #3640

SMILES: O=C(CSc1nc2ccc([N+](=O)[O-])cc2s1)c1ccc2ccccc2c1
- Inhibition (Staphylococcus aureus): -1.33%
- Inhibition (Acinetobacter baumannii): 12.85%
- Inhibition (Escherichia coli): 5.26%
- Inhibition (Klebsiella pneumoniae): 23.99%
- Inhibition (Candida albicans): 1.85%
- Inhibition (Cryptococcus neoformans): 15.23%

SMILES: Br.CN(C)c1n/c(=N/Cc2ccco2)ss1
- Inhibition (Staphylococcus aureus): 15.96%
- Inhibition (Acinetobacter baumannii): 6%
- Inhibition (Escherichia coli): 7.56%
- Inhibition (Klebsiella pneumoniae): 27.1%
- Inhibition (Candida albicans): 6.89%
- Inhibition (Cryptococcus neoformans): -13.39%

SMILES: Cc1cc(O)c2c(C)ccc(C)c2n1
- Inhibition (Staphylococcus aureus): 0.21%
- Inhibition (Acinetobacter baumannii): 1.08%
- Inhibition (Escherichia coli): 3.82%
- Inhibition (Klebsiella pneumoniae): 5.25%
- Inhibition (Candida albicans): 0.13%
- Inhibition (Cryptococcus neoformans): -9.44%

SMILES: COc1cc(CCC(=O)O)on1
- Inhibition (Staphylococcus aureus): 9.35%
- Inhibition (Acinetobacter baumannii): -6.5%
- Inhibition (Escherichia coli): 10.23%
- Inhibition (Klebsiella pneumoniae): 8.1%
- Inhibition (Candida albicans): -0.47%
- Inhibition (Cryptococcus neoformans): -11.79%

SMILES: CSc1c(N(C)C)c(=O)c1=S
- Inhibition (Staphylococcus aureus): -5.31%
- Inhibition (Acinetobacter baumannii): -13.14%
- Inhibition (Escherichia coli): 11.42%
- Inhibition (Klebsiella pneumoniae): 6.17%
- Inhibition (Candida albicans): 1.7%
- Inhibition (Cryptococcus neoformans): -16.36%

SMILES: O=[N+]([O-])c1cc2cccnc2c2ncccc12
- Inhibition (Staphylococcus aureus): -17.5%
- Inhibition (Acinetobacter baumannii): -9.82%
- Inhibition (Escherichia coli): 9.62%
- Inhibition (Klebsiella pneumoniae): 9.1%
- Inhibition (Candida albicans): 0.77%
- Inhibition (Cryptococcus neoformans): -9.49%

SMILES: CCCCCC(=O)N1CCCC1
- Inhibition (Staphylococcus aureus): 12.42%
- Inhibition (Acinetobacter baumannii): -13.64%
- Inhibition (Escherichia coli): 4.47%
- Inhibition (Klebsiella pneumoniae): 10.8%
- Inhibition (Candida albicans): 0.29%
- Inhibition (Cryptococcus neoformans): -1.54%

SMILES: Cc1ccc(Nc2nnc(-c3ccc4c(c3)OCO4)o2)c(C)c1
- Inhibition (Staphylococcus aureus): 30.86%
- Inhibition (Acinetobacter baumannii): -8.42%
- Inhibition (Escherichia coli): 5.86%
- Inhibition (Klebsiella pneumoniae): 21.23%
- Inhibition (Candida albicans): 28.8%
- Inhibition (Cryptococcus neoformans): -3.73%

SMILES: Cc1cc2c(cc1C)NC1=C(O)C(c3cccc(O)c3)OC1=N2 (stereo unspecified)
- Inhibition (Staphylococcus aureus): 3.69%
- Inhibition (Acinetobacter baumannii): 4.58%
- Inhibition (Escherichia coli): -10.78%
- Inhibition (Klebsiella pneumoniae): 28.82%
- Inhibition (Candida albicans): 3.61%
- Inhibition (Cryptococcus neoformans): -0.13%

SMILES: Cc1ccc(NC(=O)Nc2cccnc2)cc1NC(=O)Nc1cccnc1
- Inhibition (Staphylococcus aureus): 4.86%
- Inhibition (Acinetobacter baumannii): 3.3%
- Inhibition (Escherichia coli): 5.1%
- Inhibition (Klebsiella pneumoniae): 8.48%
- Inhibition (Candida albicans): -3.78%
- Inhibition (Cryptococcus neoformans): -10.14%

SMILES: CN(C)CCCn1c2c3ccccc3ccc2c2oc(=O)c3ccccc3c21.Cl
- Inhibition (Staphylococcus aureus): 14.28%
- Inhibition (Acinetobacter baumannii): -7.18%
- Inhibition (Escherichia coli): 12.65%
- Inhibition (Klebsiella pneumoniae): 11.13%
- Inhibition (Candida albicans): 0.85%
- Inhibition (Cryptococcus neoformans): -2.35%

SMILES: CC(=O)O[C@H]1CC[C@@]2(C)[C@@H](CC[C@@H]3[C@@H]2CC(=O)[C@@]2(C)[C@H]3C[C@@H]3CC(C)=CC(=O)[C@@H]32)C1
- Inhibition (Staphylococcus aureus): 25.43%
- Inhibition (Acinetobacter baumannii): -5.19%
- Inhibition (Escherichia coli): 14.73%
- Inhibition (Klebsiella pneumoniae): 18.64%
- Inhibition (Candida albicans): 2.5%
- Inhibition (Cryptococcus neoformans): -9.27%

SMILES: CN1CCc2ccccc2C1Cc1ccccc1NC(=O)c1sc2ccccc2c1Cl (stereo unspecified)
- Inhibition (Staphylococcus aureus): 1.84%
- Inhibition (Acinetobacter baumannii): -6.84%
- Inhibition (Escherichia coli): 0.33%
- Inhibition (Klebsiella pneumoniae): 11.11%
- Inhibition (Candida albicans): 2.39%
- Inhibition (Cryptococcus neoformans): -3.5%

SMILES: CCCCC[C@H](O)/C=C/[C@@H]1[C@@H](C/C=C\CCCC(=O)O)[C@@H](O)C[C@H]1O.NC(CO)(CO)CO [DINOPROST TROMETHAMINE]
- Inhibition (Staphylococcus aureus): 12.44%
- Inhibition (Acinetobacter baumannii): -5.18%
- Inhibition (Escherichia coli): 11.57%
- Inhibition (Klebsiella pneumoniae): 16.21%
- Inhibition (Candida albicans): -0.17%
- Inhibition (Cryptococcus neoformans): -7.36%

SMILES: O=C(/C=C/c1ccccc1Cl)c1ccc(O)cc1
- Inhibition (Staphylococcus aureus): 3.85%
- Inhibition (Acinetobacter baumannii): 0.76%
- Inhibition (Escherichia coli): -16.06%
- Inhibition (Klebsiella pneumoniae): 19.85%
- Inhibition (Candida albicans): 14.7%
- Inhibition (Cryptococcus neoformans): 8.89%

SMILES: Cc1c(Cc2ccccc2)[n+]([O-])c2ccccc2[n+]1[O-]
- Inhibition (Staphylococcus aureus): 19.3%
- Inhibition (Acinetobacter baumannii): -9.71%
- Inhibition (Escherichia coli): 20.29%
- Inhibition (Klebsiella pneumoniae): -6.69%
- Inhibition (Candida albicans): -1.35%
- Inhibition (Cryptococcus neoformans): -12.82%

SMILES: COc1ccc(/C(C#N)=C/c2ccccn2)cc1
- Inhibition (Staphylococcus aureus): 30.75%
- Inhibition (Acinetobacter baumannii): -12.49%
- Inhibition (Escherichia coli): 21.69%
- Inhibition (Klebsiella pneumoniae): 10.64%
- Inhibition (Candida albicans): 7.54%
- Inhibition (Cryptococcus neoformans): 8.53%

SMILES: Cn1cnc([N+](=O)[O-])c1Sc1nc[nH]n1
- Inhibition (Staphylococcus aureus): 12.64%
- Inhibition (Acinetobacter baumannii): 10.96%
- Inhibition (Escherichia coli): 6.64%
- Inhibition (Klebsiella pneumoniae): 17.02%
- Inhibition (Candida albicans): 2.6%
- Inhibition (Cryptococcus neoformans): -9.11%

SMILES: C=CCNC(=S)NCC=C
- Inhibition (Staphylococcus aureus): 10.5%
- Inhibition (Acinetobacter baumannii): -8.96%
- Inhibition (Escherichia coli): 3.32%
- Inhibition (Klebsiella pneumoniae): 27.24%
- Inhibition (Candida albicans): 1.09%
- Inhibition (Cryptococcus neoformans): 2.25%

SMILES: Cc1ccc(CC#N)c(-c2c(CC#N)ccc(C)c2C)c1C
- Inhibition (Staphylococcus aureus): 10.31%
- Inhibition (Acinetobacter baumannii): -9.1%
- Inhibition (Escherichia coli): 13.28%
- Inhibition (Klebsiella pneumoniae): 6.29%
- Inhibition (Candida albicans): 3.94%
- Inhibition (Cryptococcus neoformans): -13.71%

SMILES: OCCN1CCSC1=S
- Inhibition (Staphylococcus aureus): 15.14%
- Inhibition (Acinetobacter baumannii): -9.39%
- Inhibition (Escherichia coli): 8.07%
- Inhibition (Klebsiella pneumoniae): 16.39%
- Inhibition (Candida albicans): 1.12%
- Inhibition (Cryptococcus neoformans): -6.82%
